Measurements: PubChem BioAssay (NCI)
About 79,000 compounds went through this panel and 15% of them were active in at least one assay; those are over-represented in the sample as a whole. Calls of active or inactive are those of the source. Rule as the data show it: active = growth inhibition above about 70%; inactive = the rest.

Experiments:
[1] = NCI Yeast Anticancer Drug Screen. Data for the mec2-1 strain (AID 157); conditions: S. cerevisiae mec2-1 strain, stronger effect = higher value
Method in brief: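 Strain: mec2-1 (DNA repair/cell cycle alteration). Compound exposure, then growth measured; inhibition expressed relative to vehicle.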

[2] = NCI Yeast Anticancer Drug Screen. Data for the rad14 strain (AID 159);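 also: 0% = growth of vehicle-treated control cultures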; conditions: S. cerevisiae rad14 strain growth inhibition, stronger effect = higher value
Method in brief: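 Compound-treated yeast with a defined DNA-repair lesion; growth inhibition normalised to vehicle-treated cultures.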

[3] = NCI Yeast Anticancer Drug Screen. Data for the sgs1 mgt1 strain (AID 161);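 also: 0% = growth of cultures given vehicle only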; conditions: S. cerevisiae sgs1 mgt1 strain, stronger effect = higher value
Method in brief: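 Read-out: growth inhibition vs vehicle controls. Cells: mutant yeast strain deficient in DNA damage repair.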

[4] = NCI Yeast Anticancer Drug Screen. Data for the CLN2oe strain (AID 163);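 also: 0% = growth of vehicle-only control cultures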; conditions: S. cerevisiae CLN2oe strain, stronger effect = higher value
Method in brief: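 Growth of a genetically modified yeast strain is measured after compound exposure and compared with cultures given vehicle alone.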

[5] = NCI Yeast Anticancer Drug Screen. Data for the cln2 rad14 strain (AID 165);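 also: 0% = growth equal to vehicle treated cultures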; conditions: S. cerevisiae cln2 rad14 strain, stronger effect = higher value
Method in brief: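 Compounds are applied to the cln2 rad14 yeast strain, and growth is then compared with that of vehicle-treated cultures to give inhibition.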

[6] = NCI Yeast Anticancer Drug Screen. Data for the bub3 strain (AID 167); conditions: S. cerevisiae bub3 mutant strain, stronger effect = higher value
Method in brief: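 Growth of a checkpoint-deficient yeast mutant is measured after compound exposure. Values represent inhibition relative to vehicle.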

[7] = NCI Yeast Anticancer Drug Screen. Data for the wt2 strain (AID 169);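 also: 0% = growth of vehicle-treated yeast cultures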; conditions: S. cerevisiae wt2 strain growth inhibition, stronger effect = higher value
Method in brief: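 This strain belongs to a panel of yeast strains with defined genetic alterations in DNA damage repair or cell cycle control. Compounds are applied, and growth inhibition is measured against vehicle-treated cultures.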

[8] = NCI Yeast Anticancer Drug Screen. Data for the sgs1 strain (AID 173);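 also: 0% = growth of vehicle-only control cultures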; conditions: S. cerevisiae sgs1 mutant, stronger effect = higher value
Method in brief: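 Growth of a yeast strain bearing a defined genetic alteration is measured after compound treatment. Inhibition is expressed relative to vehicle-only controls.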

[9] = NCI Yeast Anticancer Drug Screen. Data for the mlh1 rad18 strain (AID 175); conditions: S. cerevisiae mlh1 rad18 strain growth inhibition, stronger effect = higher value
Method in brief: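 Read-out is yeast growth inhibition, calculated against vehicle-only controls. The compound was applied to a strain engineered with DNA damage repair alterations.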

[10] = NCI Yeast Anticancer Drug Screen. Data for the rad18 strain (AID 177); conditions: S. cerevisiae rad18 mutant growth inhibition, stronger effect = higher value
Method in brief: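 Growth of the mutant yeast strain after compound exposure, normalised to vehicle-only cultures.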

[11] = NCI Yeast Anticancer Drug Screen. Data for the rad52 strain (AID 147);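 also: 0% = growth of vehicle-treated control cultures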; conditions: S. cerevisiae rad52 mutant growth inhibition, stronger effect = higher value
Method in brief: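 Compounds are applied to a genetically defined yeast strain lacking normal DNA damage repair, and inhibition of growth is expressed relative to cultures given vehicle only.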

[12] = NCI Yeast Anticancer Drug Screen. Data for the rad50EPP+ strain (AID 151);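 also: 0% = growth of vehicle-treated control cultures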; conditions: S. cerevisiae rad50 mutant strain, stronger effect = higher value
Method in brief: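 Compounds were applied to the rad50EPP+ yeast strain, which bears a defined DNA repair alteration, and growth inhibition was determined relative to vehicle-treated cultures.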

[13] = NCI Yeast Anticancer Drug Screen. Data for the mgt1 strain (AID 153); conditions: S. cerevisiae mgt1 mutant growth inhibition, stronger effect = higher value
Method in brief: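 Strain: mgt1 yeast, one of a set carrying defined DNA damage repair or cell cycle control alterations. Compound-treated growth compared with vehicle.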

[14] = NCI Yeast Anticancer Drug Screen. Data for the rad50 strain (AID 155);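 also: 0% = growth of vehicle-only cultures of the same strain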; conditions: S. cerevisiae rad50 strain growth inhibition, stronger effect = higher value
Method in brief: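 Compounds were tested on a yeast strain with an engineered DNA damage repair alteration; the reported value is growth inhibition normalised to vehicle treatment.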

[15] = NCI Yeast Anticancer Drug Screen. Data for the wt1 strain (AID 149);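 also: 0% = growth of vehicle-treated wt1 cultures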; conditions: S. cerevisiae wt1 strain (SPY 50644) growth inhibition, stronger effect = higher value
Method in brief: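 Readout: yeast growth inhibition, normalised to vehicle controls, in the wt1 strain exposed to test compounds.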

[16] = NCI Yeast Anticancer Drug Screen. Data for the mlh1 strain (AID 171);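 also: 0% = growth of vehicle-treated control cultures of the same strain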; conditions: S. cerevisiae mlh1 strain growth inhibition, stronger effect = higher value
Method in brief: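 Growth of the mutant yeast strain after compound exposure, expressed as inhibition relative to vehicle-only controls.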

[17] = at 5.0 µM (retest, dose inferred, filed as 0.5)
[18] = at 50.0 µM (retest, dose inferred, filed as 5.0)

Measured: growth inhibition

Brc1ccccc1-c1ncc(-c2ccccc2)o1
active: [1]; at 100.0 µM 76% | [2]; at 100.0 µM 80% | [3]; at 50.0 µM 71.4% | [6]; at 33.0 µM 74% | [6]; [18] 82% | [6]; at 50.0 µM 71.2% | [6]; at 100.0 µM 76% | [9]; [18] 82% | [10]; at 33.0 µM 75% | [10]; at 100.0 µM 78%
inactive: [2]; at 1.2 µM -43% | [2]; at 3.7 µM -36% | [2]; at 11.0 µM -16% | [2]; at 33.0 µM 55% | [3]; [17] -18% | [3]; [18] 61% | [4]; at 1.2 µM 0% | [4]; at 3.7 µM -8% | [4]; at 11.0 µM 3% | [4]; at 33.0 µM 6% | [4]; at 100.0 µM 5% | [5]; [17] 33% | [5]; [18] 68% | [5]; at 50.0 µM 37.9% | [6]; at 1.2 µM 15% | [6]; at 3.7 µM 6% | [6]; [17] 40% | [6]; at 11.0 µM 52% | [7]; at 1.2 µM -46% | [7]; at 3.7 µM -43% | [7]; at 11.0 µM -35% | [7]; at 33.0 µM 21% | [7]; at 100.0 µM 43% | [8]; at 1.2 µM -1% | [8]; at 3.7 µM -17% | [8]; at 11.0 µM 7% | [8]; at 33.0 µM 50% | [8]; at 100.0 µM 60% | [9]; [17] 37% | [9]; at 50.0 µM 56.9% | [10]; at 1.2 µM -7% | [10]; at 3.7 µM 0% | [10]; at 11.0 µM 51%

CC(=O)OCC(C)Cc1cc2c(cc1Br)OCO2 (centres undefined)
inactive: [11]; at 1.2 µM -6% | [11]; at 3.7 µM -11% | [11]; at 11.0 µM -8% | [11]; at 33.0 µM -3% | [11]; at 100.0 µM 19% | [12]; at 1.2 µM -9% | [12]; at 3.7 µM -6% | [12]; at 11.0 µM 16% | [12]; at 33.0 µM 18% | [12]; at 100.0 µM 33% | [13]; at 1.2 µM -3% | [13]; at 3.7 µM -9% | [13]; at 11.0 µM -8% | [13]; at 33.0 µM -9% | [13]; at 100.0 µM 16% | [14]; at 1.2 µM -16% | [14]; at 3.7 µM -19% | [14]; [17] 2% | [14]; at 11.0 µM -23% | [14]; at 33.0 µM -13% | [14]; [18] 19% | [14]; at 50.0 µM 31.6% | [14]; at 100.0 µM 38% | [1]; at 1.2 µM -3% | [1]; at 3.7 µM -4% | [1]; [17] 0% | [1]; at 11.0 µM -6% | [1]; at 33.0 µM -11% | [1]; [18] 37% | [1]; at 50.0 µM 3.8% | [1]; at 100.0 µM -10% | [2]; at 1.2 µM 4% | [2]; at 3.7 µM -3% | [2]; at 11.0 µM 9% | [2]; at 33.0 µM 12% | [2]; at 100.0 µM 56% | [3]; [17] 1% | [5]; [17] -1% | [5]; [18] 12% | [5]; at 50.0 µM 4.65% | [6]; at 1.2 µM -2% | [6]; at 3.7 µM 3% | [6]; [17] 7% | [6]; at 11.0 µM 2% | [6]; at 33.0 µM 2% | [6]; [18] 43% | [6]; at 50.0 µM 19.8% | [6]; at 100.0 µM 21% | [7]; at 1.2 µM -1% | [7]; at 3.7 µM 0% | [7]; at 11.0 µM 7% | [7]; at 33.0 µM 20% | [8]; at 1.2 µM -66% | [8]; at 3.7 µM -14% | [8]; at 11.0 µM 3% | [8]; at 33.0 µM 15% | [9]; [17] 1% | [10]; at 1.2 µM -9% | [10]; at 3.7 µM -8% | [10]; at 11.0 µM -10% | [10]; at 33.0 µM -10% | [10]; at 100.0 µM 13%
active: [3]; [18] 72% | [3]; at 50.0 µM 91.3% | [7]; at 100.0 µM 89% | [8]; at 100.0 µM 78% | [9]; [18] 70% | [9]; at 50.0 µM 78.8%

CC(=O)Nc1ccc2c(c1)Cc1cc(N=C3C=CC(=O)O3)ccc1-2
inactive: [15]; at 1.2 µM 0% | [15]; at 3.7 µM 14% | [15]; at 11.0 µM 41% | [12]; at 1.2 µM 37% | [13]; at 1.2 µM 9% | [13]; at 3.7 µM 19% | [13]; at 11.0 µM 67% | [14]; at 1.2 µM 9% | [14]; at 3.7 µM 31% | [14]; [17] 60% | [14]; at 50.0 µM 28.6% | [1]; at 1.2 µM 19% | [1]; at 3.7 µM 31% | [1]; at 50.0 µM 15.8% | [2]; at 1.2 µM 12% | [2]; at 3.7 µM 27% | [3]; [17] 54% | [3]; at 50.0 µM 49.1% | [4]; at 1.2 µM 6% | [4]; at 3.7 µM 16% | [4]; at 11.0 µM 47% | [5]; [17] 9% | [5]; at 50.0 µM 24.9% | [6]; at 1.2 µM -1% | [6]; at 3.7 µM 7% | [6]; [17] 32% | [6]; at 50.0 µM 29.5% | [7]; at 1.2 µM 0% | [7]; at 3.7 µM 18% | [16]; at 1.2 µM 12% | [16]; at 3.7 µM 25% | [8]; at 1.2 µM 14% | [8]; at 3.7 µM 34% | [9]; at 50.0 µM 0.7% | [10]; at 1.2 µM 12% | [10]; at 3.7 µM 31%
active: [15]; at 33.0 µM 99% | [15]; at 100.0 µM 99% | [12]; at 3.7 µM 77% | [12]; at 11.0 µM 96% | [12]; at 33.0 µM 99% | [12]; at 100.0 µM 99% | [13]; at 33.0 µM 99% | [13]; at 100.0 µM 99% | [14]; at 11.0 µM 81% | [14]; at 33.0 µM 99% | [14]; [18] 99% | [14]; at 100.0 µM 99% | [1]; [17] 87% | [1]; at 11.0 µM 89% | [1]; at 33.0 µM 99% | [1]; [18] 99% | [1]; at 100.0 µM 99% | [2]; at 11.0 µM 84% | [2]; at 33.0 µM 99% | [2]; at 100.0 µM 99% | [3]; [18] 99% | [4]; at 33.0 µM 99% | [4]; at 100.0 µM 99% | [5]; [18] 99% | [6]; at 11.0 µM 72% | [6]; at 33.0 µM 99% | [6]; [18] 99% | [6]; at 100.0 µM 98% | [7]; at 11.0 µM 93% | [7]; at 33.0 µM 99% | [7]; at 100.0 µM 95% | [16]; at 11.0 µM 93% | [16]; at 33.0 µM 99% | [16]; at 100.0 µM 99% | [8]; at 11.0 µM 92% | [8]; at 33.0 µM 99% | [8]; at 100.0 µM 99% | [9]; [17] 82% | [9]; [18] 99% | [10]; at 11.0 µM 91% | [10]; at 33.0 µM 99% | [10]; at 100.0 µM 99%
